Rows were chosen to be rich in hits. Some 1.2% of all compounds tested hit in one or more screens of this group.
RGS7-Gao: regulators of human RGS7-Galphao interaction; P09471; Multiplexed bead flow cytometry, RGS7-Galphao binding; actives lie on both sides; binding response (% of control), % at 10 µM; 0.35% of 220,000 active; in the data active = binding response below about 49% or above about 150%; inconclusive = no clear call, values can overlap the other calls; inactive = in between;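 also: fluorescent Galphao held in activated GDP-AlF4 state binding bead-coupled RGS7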
Target sequence (P09471 whole entry, looked up): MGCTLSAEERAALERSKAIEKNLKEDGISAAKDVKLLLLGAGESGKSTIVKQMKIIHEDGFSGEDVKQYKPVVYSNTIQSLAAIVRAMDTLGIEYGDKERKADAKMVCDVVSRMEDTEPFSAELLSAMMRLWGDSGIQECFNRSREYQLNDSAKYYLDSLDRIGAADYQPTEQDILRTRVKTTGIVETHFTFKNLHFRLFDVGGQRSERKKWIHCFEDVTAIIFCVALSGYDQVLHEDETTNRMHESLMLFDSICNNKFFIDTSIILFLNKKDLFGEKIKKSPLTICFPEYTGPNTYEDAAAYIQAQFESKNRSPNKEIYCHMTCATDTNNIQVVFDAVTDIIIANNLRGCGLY
RGS8-Gao: regulators of human RGS8-Galphao interaction. P09471. multiplexed bead flow cytometry, RGS8-Galphao binding; actives lie on both sides. response (percent of control binding), % at 10 µM. 0.34% of 220,000 active. AID 1423; in the data active = response below about 60% or above about 140%; inactive = in between;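 also: Galphao activated as the GDP aluminium fluoride complex binding bead-coupled RGS8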
RGS4-Gao reg: human RGS4-Galphao interaction regulation | P09471 | Multiplexed bead flow cytometry, RGS4-Galphao binding; actives lie on both sides | binding response (% of control), % at 10 µM | 0.33% of 220,000 active; in the data active = binding response below about 49% or above about 150%; inactive = in between;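 also: fluorescent Galphao activated with aluminum fluoride binding bead-coupled RGS4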
RGS16-Gao: modulates binding between human RGS16 and Galphao; AID 1441; O15492+P09471; bead-based flow cytometry RGS16-Galphao binding, fluorescence; actives lie on both sides; binding response (% of control), % at 10 µM; 0.38% of 220,000 active; call rule not given here;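 also: Galphao activated by GDP with aluminum fluoride before binding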
Avidin fluor: avidin bead compound fluorescence profile. Avidin beads, compound fluorescence 488/530 nm, flow cytometry; active compounds read high. fluorescence (KMESF) at 10 µM. 0.38% of 220,000 active; in the data active = fluorescence above about 47
GSH bead fluor: GSH bead compound fluorescence profile; GSH beads flow cytometry, compound fluorescence 488/530 nm; active compounds read high; fluorescence (KMESF) at 10 µM; 0.25% of 190,000 active; in the data active = fluorescence above about 89;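 also: glutathione beads carrying GST-tagged Bcl family fusion proteins plus one bare bead set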
Numbers stand for hits; n = inactive; u = inconclusive; x = not tested or not shown; [ ] = dose if it differs, or a comment.

SMILES	RGS7-Gao	RGS8-Gao	RGS4-Gao reg	RGS16-Gao	Avidin fluor	GSH bead fluor
CCN1CC=C2C(C#N)=C(N)C(C#N)(C#N)C(CCc3ccccc3)C2C1 (stereo unspecified)	n	n	n	n	n	n
CN1/C(=C\C=C2/C(=O)Oc3ccccc3C2=O)C(C)(C)c2ccccc21	n	n	n	n	90	n
O=C1CCC(C(=O)Nc2cccc(Oc3ccccc3)c2)=NN1	n	n	n	n	n	n
CCN(CC)C(=O)Oc1ccc(Cl)c2cccnc12	u	n	n	n	n	n
NC(=O)COC(=O)c1cc(Cl)cc(Cl)c1N	n	n	n	n	n	n
Cc1cc(/C=N/NC(=O)c2ccc(O)cc2)c(C)n1CC(C)C	u	n	n	n	n	x
O=C(Nc1ccccc1N(C(=O)c1ccco1)S(=O)(=O)c1cccs1)c1ccco1	n	n	n	n	n	275
COc1cc(OC)cc(C(=O)N2CCN(C(=O)COc3ccc4ccccc4c3)CC2)c1	n	n	n	n	n	n
O=C(NCCc1c[nH]c2ccccc12)c1ccc(-n2cnnn2)cc1	n	n	n	n	67	n
COc1ccc(C2CC(c3ccccc3)Nc3nc(N)nn32)cc1 (stereo unspecified)	n	n	n	n	50	n
O=[N+]([O-])c1ccc(/C=N/n2c(COc3ccccc3)n[nH]c2=S)cc1	n	n	n	n	n	n
COC(=O)CNC(c1ccccc1)c1cc(Cl)ccc1NC(=O)c1cccc(Cl)c1 (stereo unspecified)	n	n	n	n	n	n
CCCCN1C(=O)c2ccc(C(=O)Nc3c(N)n(CCCC)c(=O)n(C)c3=O)cc2C1=O	n	n	n	n	n	271
COc1ccc(CCNC(=O)COC(=O)COc2ccc(C#N)cc2)cc1	u	n	n	n	n	n
COc1ccccc1-c1nc2ccccc2c(=O)n1NC(=O)c1cccs1	n	n	n	n	n	108
CCOC(=O)C(NC(=O)c1ccccc1)=C(C)C	n	n	n	n	n	n
O=c1cc(CN2CCN(c3ccccc3)CC2)c2c(ccc3ccccc32)o1	n	n	n	n	55	n
Cc1c(C(=O)OCC(=O)N2c3ccccc3CC2C)oc2ccccc12 (stereo unspecified)	n	n	n	n	95	n
COCCCN1C(=O)/C(=C\c2cccs2)C(C(=O)OC)=C1C	n	n	n	n	n	n
CC(=O)C1=C(c2ccccc2)N(C(C)=O)n2c(C)nnc2S1	n	n	n	n	n	n
CCOC(=O)N1CCN(c2cc(NCCO)c([N+](=O)[O-])c3nonc23)CC1	n	n	n	n	103	n
Cc1ccccc1CS(=O)(=O)c1nnc([C@H](Cc2ccccc2)NC(=O)OC(C)(C)C)o1	n	n	n	n	48	n
O=[N+]([O-])c1ccc2nc(SCc3ccccc3Cl)sc2c1	n	n	n	n	n	n
CC(C)=C1C2CCC1C1C(=O)N(c3ccc(C)c(C)c3)C(=O)C21 (stereo unspecified)	n	n	n	n	n	n
O=C(COc1ccccc1)N1CCN(c2ccc([N+](=O)[O-])c(N3CCCCC3)c2)CC1	n	n	n	n	54	n
SMILES	RGS7-Gao	RGS8-Gao	RGS4-Gao reg	RGS16-Gao	Avidin fluor	GSH bead fluor
Cc1ccc(S(=O)(=O)Nc2nc(C)cc(NCCN)n2)cc1	n	n	n	n	n	279
Cn1c(N)c(C(=O)CSc2nc3ccccc3c(=O)n2Cc2ccccc2)c(=O)n(C)c1=O	u	n	n	n	49	x
Cc1cccc(C)c1-n1cccc1/C=C1/C(=N)N2C(=NC1=O)SN=C2S(C)(=O)=O	n	n	n	n	n	n
CCOC(=O)C[N+]1(C)CCN(C(C)=O)CC1	n	n	n	n	n	n
CCN1CCN(S(=O)(=O)c2cc(C(=O)O)ccc2Cl)CC1	u	n	n	n	58	x
C=CCn1c(SCC(=O)NC23CC4CC(CC(C4)C2)C3)nc2cc(C(=O)O)ccc2c1=O	n	n	n	n	n	n
CCOC(=O)N1CCC(NC(=O)c2cnc3n(c2=O)CCS3)CC1	-21	2.7	-14	-13	n	n
Cc1ccc(NC2=C/C(=N/S(=O)(=O)c3cccs3)c3ccccc3C2=O)cc1C	n	n	n	n	n	n

Screens deposited in PubChem BioAssay by NMMLSC.
